# Assay results published in the supplement of paper PMC6555819.
# What was measured:
# Experiment in all cases: PBM binding z-score (relative to random genomic background probes); higher = stronger binding; sequences stand for … in GC…GCGATTGACAGCGTAGAATGAAGG
# [1] = system: PPARg:RXRa DBDmut IVT, anti-RXR (DBD mutation: RXRa K156A/R161A, NR concentration 270 nM, RXRa partner concentration 90 nM)
# In short: (§1)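 Custom Agilent 4×180K protein-binding microarrays carried double-stranded probes. Their 34-nt variable regions held direct-repeat seeds, single-nucleotide variants, half-site ablations and random human genomic background sequences. Arrays were incubated 1 h with ligand-free nuclear receptor dimers in PBS pH 7.4, 2% milk, 0.02% Triton X-100, 1 mM DTT, 0.2 mg/mL BSA and 0.4 mg/ml salmon testes DNA. Antibodies against each partner (one per run) detected binding, and scanned fluorescence was regression-normalized. Binding z-scores use random background probes as reference.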
# [2] = system: PPARg:RXRa IVT, anti-PPARg (NR concentration 270 nM, RXRa partner concentration 90 nM)
# In short: as §1
# [3] = system: PPARg DBDmut:RXRa IVT, anti-PPARg (DBD mutation: PPARg1 K132A/R137A, NR concentration 270 nM, RXRa partner concentration 90 nM)
# In short: as §1
# [4] = system: PPARg DBDmut IVT, anti-PPARg (DBD mutation: PPARg1 K132A/R137A, NR concentration 270 nM)
# In short: as §1
# [5] = system: PPARg homodimer (NR concentration 180 nM)
# In short: as §1
# [6] = system: PXR:RXRa (NR concentration 270 nM, RXRa partner concentration 90 nM)
# In short: as §1
# [7] = system: PXR homodimer (NR concentration 270 nM)
# In short: as §1
# [8] = system: RARa:RXR (NR concentration 270 nM, RXRa partner concentration 90 nM)
# In short: as §1
# [9] = system: RARa homodimer (NR concentration 270 nM)
# In short: as §1
# [10] = system: RARb:RXRa (NR concentration 270 nM, RXRa partner concentration 90 nM)
# In short: as §1
Sequence,PBM binding z-score [1],PBM binding z-score [2],PBM binding z-score [3],PBM binding z-score [4],PBM binding z-score [5],PBM binding z-score [6],PBM binding z-score [7],PBM binding z-score [8],PBM binding z-score [9],PBM binding z-score [10]
TCTGCAAGGTCAGTTGGTCAGCTAACGAGCTGCC,1.67,2.69,0.998,1.09,1.99,2.09,-0.237,2.67,-0.428,4.43
CGAAGTAGGTCAGAACAGGACAGTGAAGGATGAT,7.52,7.53,0.926,0.783,1.04,0.897,-0.0169,0.781,0.475,2.75
TCTTGTAGATCAATAGAGGTTAACAAAGTGCGCT,1.65,1.38,0.608,1.56,0.466,3.82,0.45,2,0.875,1.02
ATATGTAGGGTACATCCGGGTCATTCAGGCTATG,5.82,6.25,2.33,1.87,1.74,4.11,9.27,3.12,0.779,1.73
GCGACTGGGGCAAAGCAGGTTACCATGAGGTTGG,4.46,3.79,-0.666,-1.4,0.0533,0.378,-0.61,0.383,-0.939,0.981
TCTAGCAGGCCTGAGGGTCACTCAAGAGGTACGG,0.475,-0.212,-2.08,-1.13,0.706,1.92,-0.465,2.85,-0.571,2.12
ATCGAAAGGTCGAAGGTGGGTATACCCACCCGAA,-0.494,1.52,0.29,0.264,1.05,2.11,-0.101,3.05,-0.341,3.51
AGTCAAAGTTCATCTAGGTAAGGTAAGATATGCT,0.598,3.32,1.53,0.676,3.1,5.24,5.75,3.9,1.68,4.91
ACTAGCAAGCCAAGTTTGGGTCACTCAAACAAAG,-0.834,0.332,-1.3,-0.652,-0.225,0.253,-0.636,0.968,-0.901,0.801
CGAACTAGGTCATTGACAGGCCAGTGAATAGTAA,8.3,7.98,0.866,1.34,1.29,1.34,-0.173,2.06,-0.0851,3.64
AGATGTAGGTTAAGGGTCATTCAGGTTGGTTCGC,7.33,7.46,1.97,1.04,3.44,5.52,3.11,6.2,2.4,3.66
TCGAGTAGGTTATGGGCATTCAGAATGGCGTCGA,1.95,1.36,-0.529,-0.999,0.0273,-0.316,-0.754,-0.148,-0.374,0.453
GCTAGTTGGTCCGTAAAAGGTCACACACCGGTCG,0.234,1.86,0.724,0.195,2.89,4.94,1.12,5.63,1.86,3.99
CATACAGGGTTAGCTAGGCCAGAGTAGGGACGGC,-0.169,0.541,-0.056,-0.72,-0.367,-0.275,-0.684,0.13,-0.529,1.07
CAAACTAGGCCACAGAGGTCAAAGTCCGTGCGTA,7.36,7.37,2.08,0.00435,3.3,5.81,4.73,6.18,0.998,4.29
AGTCAAAGCTCATCTAGGTAACGTAAGATATGCT,0.59,1.71,0.357,0.493,-0.497,-0.42,-0.351,-0.0294,-0.0154,-0.0836
CCTATTAGTTGACCAGAAGGGCAACCGAAGCTCG,0.319,0.518,-0.0786,0.481,1.64,0.463,0.906,0.452,2.07,1.61
AGAACGAGGGCACGCTGAGTTGTTAGCAGAGTAG,4.03,3.92,0.505,0.0717,-0.208,0.851,-0.39,0.724,-0.521,2.62
CCAGACACGTGAGAAGGTAACTCAGCCTCGATTA,-0.227,-0.531,-0.51,-0.51,0.168,-0.212,0.145,-0.206,0.356,-0.318
TCTATTAGTTGATTAGGGCAACAGAAACAGCGGA,2.04,1.59,1.69,1.06,1.02,0.573,0.374,0.636,1.08,0.82
CCAGACATGTGAAAGGTAACTCAGTCTGGTACGC,0.121,0.275,-0.125,0.223,0.969,0.118,-0.196,0.553,0.138,0.186
CAAACTAGGACACGAAAGGTCAAAGTCGAATGAC,6.64,6.94,2.48,3.31,4.51,5.64,1.78,6.19,3.15,4.52
CCAGACAGGTGAGAGGTAACTCAGTCTGGTACGC,1.59,1.87,-0.562,-0.501,0.989,-0.00466,-0.224,0.194,0.0236,0.78
TCTATTAGGTGAAGGGCAACCGACGAGTCCGTTT,5.49,4.75,1.19,0.901,1.58,0.47,0.805,0.687,0.733,2

Sequence,PBM binding z-score [1],PBM binding z-score [2],PBM binding z-score [3],PBM binding z-score [4],PBM binding z-score [5],PBM binding z-score [6],PBM binding z-score [7],PBM binding z-score [8],PBM binding z-score [9],PBM binding z-score [10]
GCGACTGGGTCATCAGCAGGTTACCATAACTTAA,5.38,5.94,0.513,-0.691,1.31,2.22,-0.585,3.39,-0.469,3.23
TAGCCCAGGTCATGCGGGCCAGTATAGTGTCGGC,0.638,2.57,-0.0508,-0.838,0.868,2.52,0.093,3.04,-0.161,3.74
CAGCCTGGGTCAGGGCCAGTATAGGAGGAACGTT,-0.161,1.32,-1.28,-1.68,0.728,0.109,-0.685,0.59,-0.125,2.83
GCTCGGAGGGCAAGGTCAGAGCTTTGTCCGTAGA,0.731,1.11,-2.58,-1.43,2.03,2.07,-0.437,2.52,-0.775,3.76
ACAGACAGGTGATTAAGGTAACTCAGGCTATCAT,0.239,0.557,0.291,-0.545,0.126,0.164,0.294,1.23,0.587,0.35
ATACCAAGGTGATCGTGACGTCGTTGATACTAAC,0.791,1.2,0.681,0.866,0.477,0.0619,0.0409,0.447,0.899,0.752
GGAACGAGGGCATTCGACTTGATAGCATGGCGAT,2.67,2.21,0.442,0.0396,-0.0413,0.499,0.283,-0.119,-0.012,1.6
CCTACTGGGCCAAAGTTCATTGATTCCAATGCTC,4.73,6.06,-0.1,-0.115,4.94,4.5,8.31,2.99,0.508,3.13
TCGAGTAGGTTACGGGCATTCAGAATGGCGTCGA,3.6,3.2,-0.359,-0.95,-0.405,0.127,-0.967,0.109,-1.16,1.29
ACAGACCGGTGAGTGAAGGTAACTCAGCTGGACG,-0.439,-0.283,-0.662,-1.09,-0.786,-0.593,-0.655,-0.54,-0.997,-0.197
CCGACTGGGGCAAAGGTTACCATACTCAGTACGA,4.37,6,0.389,-0.153,1.16,2.32,-0.304,3.94,0.0257,2.4
GGGACTGGGGCATCAGCAGGTTACCATAACTTAA,4.49,5.48,0.985,1.98,1.51,1.12,0.678,1.2,0.663,1.33
AATACAGGGTCACTAGGCCAGACTAGGTACGAAT,4.01,5.9,3.19,1.09,1.28,3.06,0.374,3.87,0.731,4.3
GCTAGCAGGCCATATGGGTCACTCAATGACGGGC,1.57,2.68,-0.447,-0.866,-0.0235,0.585,-0.337,1,-0.311,1.62
TCTAGTTGCTCAAAGGTCACACACTCGAAATGCG,2.7,3.98,1.38,1.19,3.79,5.31,1.24,5.48,2.63,4.94
CCTCGGAGGACAGAAGGCCAGAGCTGTCCGCTTT,-0.668,-1.07,-2.21,-1.68,-0.167,-0.524,-1.34,-0.34,-0.862,0.374
CCTATTAGTTGACCATAAGGGCAAACGAAGCTCG,0.266,0.555,0.151,0.588,1.58,0.75,0.863,1.02,1.31,1.52
TCTTGTAGACCAACAGGAGGTTAAGAAAGATCGA,1.42,0.757,-0.365,0.137,-0.0799,0.757,0.175,0.783,-0.189,0.416
CCGACTGGGGCAGAAAAGTTACCATACCATCCGG,1.36,0.746,-1.85,-1.61,0.0393,-0.593,-0.395,-0.848,0.0243,-0.0999
GCTCGGAGGACACGGTCAGAGCTTTGTCCGTAGA,-0.213,-0.07,-1.69,-1.2,-0.679,-0.581,-1.34,-0.541,-1.26,2.09
TAGCCGAGGTCATGGGCCAGTATACCACGCGAAC,1.94,4.59,1.31,0.953,2.7,5.24,0.728,5.62,0.741,5.01
TGAATGAGGTTAAAGATCAAGGAACGTGGCGTCG,1.88,3.3,0.538,0.468,0.301,2.23,-0.137,3.64,0.0967,2.11
ATCGAAAGGTCCTGAGGTGAGTATACAGAAAGGC,-0.172,0.777,0.834,0.602,0.413,0.102,-0.0977,0.895,0.0282,1.12
GGAACGAGGGCCAGTTGATAGCAGAGTTTGATGG,0.134,-0.54,-0.953,-0.88,-0.513,-0.515,-0.158,-0.522,-1.03,0.217
